FMDV inh: High Throughput Screening for Foot and Mouth Disease Virus Antivirals | FMDV antiviral cell-based qHTS | Potency, µM (series often up to 57.9 µM), for inactives: at the highest dose activity change, negative = inhibition, actives largely listed as inhibitors | 410,000 compounds, 1.2% hits | AID 1159524, 2015; calls by dose curve; tested in HEK293T cells; also: read-out not given here; potency is read from the fitted curve at half-maximal effect; nearly all actives have a fitted effect of over 45% in size
HCMV antiviral: qHTS Assay for inhibitors of the human cytomegalovirus (HCMV). HFF cells, HCMV-luciferase reporter, 72 h; stronger effect = lower value. activity change, negative = inhibition, % at 57.5 µM. 410,000 compounds, 4.5% hits. AID 1259415, 2018; in the data active = activity change below about -60%; inconclusive = no clear call, values can overlap the other calls; inactive = above about -39%
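Compounds were evaluated in HFFs infected with an HCMV luciferase reporter virus (MOI 1 PFU/cell). Luciferase in lysates collected 72 h post infection served as the replication measure.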
VACV Venus inh: qHTS for Stage-Specific Inhibitors of Vaccinia Orthopoxvirus: Venus Reporter Primary qHTS; Potency, µM (top dose mostly 36.5 µM), for inactives: top-dose activity change, negative = inhibition, usual class: inhibitors; Vaccinia virus Venus reporter expression, fluorescence; 330,000 compounds, 0.46% hits; calls by dose curve; tested in A549 cells; also: potency is read from the fitted curve at half-maximal effect; nearly all actives have a fitted effect of over 30% in size
MARV entry inh: qHTS for inhibitors of binding or entry into cells for Marburg Virus; Marburg virus pseudotyped entry inhibition, cell reporter; Potency, µM (series often up to 37.8 µM), for inactives: top-dose activity change, negative = inhibition, actives largely listed as inhibitors; 300,000 compounds, 1.8% hits; AID 540276, 2011; calls by dose curve; tested in HEK293 cells; also: potency is read from the fitted curve at half-maximal effect
LASV entry inh: qHTS for Inhibitors of binding or entry into cells for Lassa Virus. Lassa virus pseudotype entry inhibition, cell reporter. Potency, µM (top dose mostly 37.9 µM), inactives show top-dose activity change, negative = inhibition, actives largely listed as inhibitors. 300,000 compounds, 1.2% hits; calls by dose curve; tested in HEK293 cells; also: potency is read from the fitted curve at half-maximal effect; nearly all actives have a fitted effect of over 50% in size
Vaccinia mCherry: qHTS for Stage-Specific Inhibitors of Vaccinia Orthopoxvirus: mCherry Reporter Primary qHTS; Vaccinia virus mCherry reporter infection, fluorescence; Potency, µM (top dose mostly 36.5 µM), inactives show top-dose activity change, negative = inhibition, most hits filed as inhibitors; 310,000 compounds, 0.63% hits; AID 720579, 2013; calls by dose curve; tested in A549 cells; also: potency is read from the fitted curve at half-maximal effect; nearly all actives have a fitted effect of over 35% in size
* marks the source's active call; other numbers are inactive results; [ ] = dose if it differs, or a comment. The list is not random: actives were taken first. Their share in the collection is about 6.5%. % is scaled to controls: 0 for no effect and ±100 for the full control effect.

Screening Oc1ccc(Nc2nc(NCC3CCCO3)c3ccccc3n2)cc1 (stereo unspecified) returned FMDV inh -14%, HCMV antiviral 13, MARV entry inh inconclusive and LASV entry inh inconclusive.
For COc1cccc([C@H]2Oc3ccc(OC)cc3C(=NOCC[C@@H]3C=C[C@H](OC(C)=O)[C@@H](COC(C)=O)O3)[C@H]2O)c1 the results were MARV entry inh -24%[14.2 µM] and LASV entry inh inconclusive.
`COc1ccccc1N=Nc1ccc(O)c2ncccc12` gave FMDV inh -10%, HCMV antiviral -73*, VACV Venus inh inconclusive and Vaccinia mCherry inconclusive.
For Cc1ccc(C(Nc2ccccn2)c2ccc3cccnc3c2O)cc1 (stereo unspecified) the results were FMDV inh -9%, HCMV antiviral -64*, VACV Venus inh inconclusive, MARV entry inh inconclusive, LASV entry inh inconclusive and Vaccinia mCherry 11µM*.
For Cc1ccc(C)c(-c2cc(C(=O)Nc3sc(C)c(C)c3C(N)=O)c3ccccc3n2)c1 the results were FMDV inh 22µM*, HCMV antiviral -33, MARV entry inh inconclusive and LASV entry inh inconclusive.
Screening CC[C@H](C)Cc1cn([C@@H](CCCCNC(=O)OC(C)(C)C)C(=O)NCCCCCCCCCCC(=O)N2CCN(C(=O)OC(C)(C)C)CC2)nn1 returned FMDV inh 14µM*, HCMV antiviral 21, VACV Venus inh inconclusive and Vaccinia mCherry -14%.
Screening COc1ccc(Nc2cc(Nc3ccc(OC)cc3)ncn2)cc1 returned FMDV inh 14%, HCMV antiviral -37, VACV Venus inh -9%, MARV entry inh 9%[46.1 µM], LASV entry inh -8%[46.1 µM] and Vaccinia mCherry 3%.
For O=C(c1ccc2c(c1)OCO2)C1CCCN(Cc2cc(F)ccc2-n2cccn2)C1 (stereo unspecified) the results were FMDV inh 1%, HCMV antiviral 31, VACV Venus inh 6%, MARV entry inh inconclusive, LASV entry inh -12% and Vaccinia mCherry 10%.
`O=C(Nc1ccccc1)N1CC2(CCN(C(=O)c3ccncc3)CC2)C1` gave FMDV inh 13%.
CCc1ccccc1NC(=O)c1ccc(F)c(S(=O)(=O)N2CCN(c3ccccc3OC)CC2)c1 was read as FMDV inh inconclusive, HCMV antiviral -62*, VACV Venus inh -28%, LASV entry inh inconclusive and Vaccinia mCherry -24%.
Screening CCc1ccccc1N1C(=O)N(Cc2ccccc2C)c2ccccc2S1(=O)=O returned FMDV inh 17%, HCMV antiviral -105*, VACV Venus inh inconclusive, LASV entry inh inconclusive and Vaccinia mCherry inconclusive.
Screening Nc1ccc(-c2nc3ccc(-c4nc5ccccc5o4)cc3[nH]2)cc1 returned FMDV inh 32%, HCMV antiviral 15, VACV Venus inh -5%, MARV entry inh 7.1µM*, LASV entry inh -29% and Vaccinia mCherry -10%.
Cn1ncc2c(N3CCN(c4ccc(Cl)c(Cl)c4)CC3)ncnc21 was read as FMDV inh 11µM*, HCMV antiviral -27, VACV Venus inh -16%, MARV entry inh 18%[46.1 µM], LASV entry inh 3% and Vaccinia mCherry -27%.
Screening COc1cc(OC)cc(C(=O)N2CCN(c3ccccc3F)CC2)c1 returned FMDV inh 31%, HCMV antiviral -35, VACV Venus inh inconclusive, MARV entry inh inconclusive, LASV entry inh -25% and Vaccinia mCherry -9%.
Screening COc1ccc(CNC(=O)c2ccc3c(c2)N(Cc2c(F)cccc2Cl)C(=O)CS3)cc1 returned FMDV inh -25%, HCMV antiviral -31, VACV Venus inh -14%, MARV entry inh 11µM*, LASV entry inh inconclusive and Vaccinia mCherry -18%.
`Cn1nc(-c2ccc(OCC(=O)Nc3cccnc3)cc2)c2ccccc2c1=O` gave FMDV inh 35µM*, HCMV antiviral 98, MARV entry inh -13% and LASV entry inh -4%.
`Cc1ccc(C)c(OCC(O)CN2CCC(Cc3ccccc3)CC2)c1` (stereo unspecified) gave FMDV inh inconclusive and HCMV antiviral -111*.
`Cc1cc(-n2c(C)cc(C(=O)CSc3nnnn3-c3ccccc3)c2C)no1` gave FMDV inh -27%, HCMV antiviral -10, VACV Venus inh -9%, MARV entry inh -21%, LASV entry inh inconclusive and Vaccinia mCherry -17%.
Screening O=S(=O)(Nc1ncccn1)c1ccc(NC(=S)Nc2ccc(Cl)cc2)cc1 returned FMDV inh 7% and HCMV antiviral -64*.
`Cc1cc(C)n(C(C)CC(=O)Nc2ccc3c(c2)OCO3)n1` (stereo unspecified) gave FMDV inh 21% and HCMV antiviral 0.
Screening Cc1cc(/C=C2\Cc3ccccc3C2=O)c(C)n1-c1ccccc1 returned FMDV inh 13µM*, HCMV antiviral inconclusive, VACV Venus inh -14%, MARV entry inh inconclusive, LASV entry inh inconclusive and Vaccinia mCherry -14%.
`CC(=O)C1CCC2C3CCC4CC(O)CCC4(C)C3CC(O)C12C` (stereo unspecified) gave FMDV inh -15%, VACV Venus inh -10% and Vaccinia mCherry -14%.
For COc1ccccc1Cc1c(-c2ccccc2)nc2c3ccccc3ccn12 the results were HCMV antiviral 103.
`CC(=O)Nc1cc(-c2ccc(N3CCN(C)CC3)cc2)cn2c(-c3ccc(F)c(Cl)c3)cnc12` gave FMDV inh -27%, HCMV antiviral -30, VACV Venus inh inconclusive and Vaccinia mCherry inconclusive.
Cc1cc(N/N=C/c2ccc(Cl)cc2)nc(NCc2ccccc2)n1 was read as FMDV inh -14%, HCMV antiviral -13, VACV Venus inh -11%, MARV entry inh inconclusive, LASV entry inh inconclusive and Vaccinia mCherry inconclusive.
`CCN(C(=O)CN1C(=O)COc2ccc(S(=O)(=O)N3CCCCCC3)cc21)c1cccc(C)c1` gave FMDV inh 5%, HCMV antiviral -63*, VACV Venus inh -20%, MARV entry inh inconclusive, LASV entry inh 8%[46.1 µM] and Vaccinia mCherry -16%.
For CCn1c(=O)c(C(=O)CN2CCCc3ccccc32)c(N)n(Cc2ccccc2)c1=O the results were FMDV inh 39%, HCMV antiviral -88*, MARV entry inh inconclusive and LASV entry inh inconclusive.
CC[n+]1c(-c2ccc(C)cc2)csc1Nc1c(C)n(C)n(-c2ccccc2)c1=O was read as FMDV inh 32µM*, HCMV antiviral -88*, VACV Venus inh -27%, MARV entry inh inconclusive, LASV entry inh inconclusive and Vaccinia mCherry -24%.

Bioassay records as filed in PubChem.
